# Laboratory results taken from PubChem BioAssay AID1566 (Sanford-Burnham Center for Chemical Genomics, 2009).
# Screen size: about 290,000 compounds; about 1,800 (0.62%) were called active. Rule as the data show it: active = inhibition above about 50%; inactive = the rest. Only a selection was taken, and actives are over-represented in it overall.
# Assay: NOD2 signaling inhibitors, cell-based, luminescence, uHTS, HEK293 (AID 1566)
# Settings: HEK293 NOD2/NF-kB luciferase reporter, at 4 µM, hits give high values
row,Compound,inhibition
1,CC(C)CN1CCN(CCCc2ccccc2)C(CCO)C1 (stereo not given),-35.5% (inactive)
2,CCCN1C(=O)/C(=C/c2ccc(C)o2)SC1=Nc1ccc(OCC)cc1,1.9% (inactive)
3,CCn1cnc2cc(NS(=O)(=O)c3ccc(OC)c(OC)c3)ccc21,0% (inactive)
4,Cc1cccc(-n2ncc3c(N(C)Cc4ccccc4)ncnc32)c1,-120% (inactive)
5,CCc1nc2ccccc2n1CC(O)COCC1CC=CCC1 (stereo not given),-7.7% (inactive)
6,CCOc1ccc(C(=O)CSCCC(=O)O)cc1,53.4% (active)
7,O=C(Nc1c(-c2ccc(F)cc2)nc2ccccn12)c1ccc(F)cc1,79.7% (active)
8,CCC(C)(C)c1ccc(OCCCC[n+]2ccccc2)c(C(C)(C)CC)c1,12% (inactive)
9,Cc1csc(N/N=C/c2ccccn2)n1,-60.9% (inactive)
10,Cc1ccc(CN(CC(=O)NCCc2ccccc2)C(=O)CCCC(=O)Nc2cc(C)on2)cc1,-8.6% (inactive)
11,CC(CCc1ccccc1)NC(=O)C(=O)c1c[nH]c2ccccc12 (stereo not given),6.1% (inactive)
12,Cc1nnc(SCC(=O)Nc2cccc([N+](=O)[O-])c2)n1CC1CCCO1 (stereo not given),2.2% (inactive)
13,CC(=O)c1c(C)[nH]c(C(=O)Nc2nc(C)cs2)c1C,-21.9% (inactive)
14,COc1ccc(-c2cc(=O)oc3cc(OC(C)C(=O)O)ccc23)cc1 (stereo not given),-5.9% (inactive)
15,Cc1ccc(NC(=S)N2CCC(NC(=O)c3ccccc3)CC2)cc1,93% (active)
16,COc1ccc(-n2c(C)cc(C3=NNC(=NC4CC4)SC3)c2C)cc1,-16.5% (inactive)
17,Cc1ccc(Cn2c(SC3CCOC3=O)nc3ccccc3c2=O)cc1 (stereo not given),-3.1% (inactive)
18,N/C(CC(=O)Nc1cccc(C(F)(F)F)c1)=N/O,5.4% (inactive)
19,CCN1CCN(C2=C(NS(=O)(=O)c3ccc(Br)cc3)C(=O)c3ccccc3C2=O)CC1,50.9% (active)
20,Cc1ccc(NC(=O)c2cc3ccccc3o2)cc1S(=O)(=O)N(C)C,-98.2% (inactive)
21,O=C(Nc1nccs1)c1ccc(N2CCOCC2)c([N+](=O)[O-])c1,-39.7% (inactive)
22,CC(=O)Nc1ccc(S(=O)(=O)Nc2ccc3ccccc3n2)cc1,10.8% (inactive)
23,COc1ccccc1C(CNc1ncnc2sc(C)c(C)c12)N(C)C (stereo not given),18.9% (inactive)
24,CC(C)(C)NC(=O)NC(=O)COC(=O)Cc1c(Cl)cccc1Cl,1.1% (inactive)

row,Compound,inhibition
1,O=C(CSCCO)Nc1ccc(C2CCCCC2)cc1,-8.8% (inactive)
2,CC(=O)/C(=C/c1ccc(N(C)C)cc1)C(=O)c1ccccc1,-7.8% (inactive)
3,C(=N\N(c1ccccc1)c1ccccc1)/c1ccc(N2CCOCC2)s1,11.6% (inactive)
4,CCOC(=O)c1cccc(NC(=O)c2cc3ccccc3o2)c1,-97.4% (inactive)
5,CCN(CC)c1nc2c(c(=O)[nH]c(=O)n2C)n1Cc1ccccc1Cl,5.7% (inactive)
6,CC(=O)N/C(N)=N/c1nc2cc(C)ccc2o1,-93.3% (inactive)
7,Clc1cccc(Cl)c1C[n+]1ccc2ccccc2c1,18.8% (inactive)
8,Cc1ccc(C(=O)N/N=C\c2ccc([N+](=O)[O-])o2)cn1,36% (inactive)
9,Cc1cc2c(c(=O)o1)C(C(C)C)C(C#N)=C(N)O2 (stereo not given),6.9% (inactive)
10,Nc1c(NCc2ccccc2F)c(=O)[nH]c(=O)n1Cc1ccccc1,-4.5% (inactive)
11,Cc1ccc(-c2csc(N3CCN(CCCn4c(C(F)(F)F)nc5ccccc54)CC3)n2)cc1,19.9% (inactive)
12,O=C(NC1CCCN(CCc2ccccc2)C1)c1c(F)cccc1F (stereo not given),4.3% (inactive)
13,O=S(=O)(Nc1nc2ccccc2nc1Nc1cccc(S(=O)(=O)N2CCCCC2)c1)c1ccccc1,55.5% (active)
14,Cc1sc2ncnc(N3CCN(Cc4ccccc4)CC3)c2c1-c1ccccc1,-9.7% (inactive)
15,COc1cc(C(=O)Nc2ccccc2N2CCOCC2)ccc1OCc1c(C)noc1C,1.5% (inactive)
16,Cc1oc(-c2ccc(Cl)cc2)nc1CN1CCCC(C(=O)N2CCN(C(=O)c3ccco3)CC2)C1 (stereo not given),50% (active)
17,O=C(N/N=C/c1cn(-c2ccccc2)nc1-c1cccnc1)c1cccnc1,7.5% (inactive)
18,CCC(=O)C1CCCN(C(=O)c2ccc3nc(-c4cccc(OC)c4)oc3c2)C1 (stereo not given),-51.5% (inactive)
19,O=C(NC1CCCCCC1)c1ccc(OCC2CCCO2)cc1 (stereo not given),-82% (inactive)
20,CCOc1ccc(-n2c(N)c(-c3nc4ccccc4[nH]3)sc2=S)cc1,9.9% (inactive)
21,CC(=O)Nc1cc2c(=O)n(Cc3ccccc3)c(C)nc2cc1N1CCOCC1,9.5% (inactive)
22,O=C(CSc1nc2ccccc2[nH]1)NCc1ccccc1,-35% (inactive)
23,CCOC(=O)CC1C(=O)NCCN1c1nc2c(C)cccn2c(=O)c1/C=C1\SC(=S)N(CC(C)C)C1=O (stereo not given),51.8% (active)
24,Cc1cc(C)c2c(N)c(C(=O)Nc3nccs3)sc2n1,-123% (inactive)

row,Compound,inhibition
1,Cc1ccc2nc(NC(=O)CCCc3nc4ccccc4s3)sc2c1,-14.6% (inactive)
2,Clc1ccc(-c2nc3n(n2)Cc2ccccc2-3)cc1,-152% (inactive)
3,COc1ccc(-c2nn(-c3ccccc3)cc2/C=N/O)cc1,9.4% (inactive)
4,CN(C)S(=O)(=O)c1cccc(NC(=O)c2ccncc2)c1,12.4% (inactive)
5,CC1(C)CC(N2CCCCC2)=CC(=[N+]2CCCCC2)C1,44.9% (inactive)
6,CCC(CNc1cc(OC)cc2cccnc12)NC1CCCCC1 (stereo not given),74.6% (active)
7,O=C1CCCCC1Sc1nnc(-c2ccc3c(c2)OCO3)o1 (stereo not given),71.3% (active)
8,CC1(C)CC(N2CCCC2)=CC(=[N+]2CCCCC2)C1,33.8% (inactive)
9,CC(=O)Nc1ccc(NC(=O)c2sc(-c3ccccc3)nc2C)cc1,19.3% (inactive)
10,O=C(O)CCSc1nc2ccccc2s1,65.2% (active)
11,CN1C(=O)C2(C(C#N)=C(N)N(c3cc(Cl)cc(Cl)c3)C3=C2C(=O)CC(C)(C)C3)c2ccccc21 (stereo not given),48.4% (inactive)
12,COC(=O)Cc1cc(=O)[nH]c(Nc2nc3ccccc3o2)n1,-8.6% (inactive)
13,Cc1ccc(CC(=O)Nc2ccc(C(=O)N3CCCCC3)cc2)cc1,0.3% (inactive)
14,O=S(=O)(c1ccccc1)N1CCN(c2cc(-c3ccccc3)nc3ncnn23)CC1,43.4% (inactive)
15,Cc1nc2scc(C)n2c(=O)c1S(=O)(=O)Nc1ccc(N2CCOCC2)cc1,14.2% (inactive)
16,COc1ccc(-c2nc(CN3CCN(c4ccccc4OC)CC3)c(C)o2)cc1,1.8% (inactive)
17,COc1ccccc1CNC(=O)N1CCN(c2ccccc2Cl)CC1,4% (inactive)
18,Cc1ccc(C(C#N)c2ccc3c(C(F)(F)F)cc(C(F)(F)F)nc3n2)cc1 (stereo not given),19.1% (inactive)
19,Cc1ccc(NC(=O)Nc2ccc(Cl)cc2)c(Br)c1,-38.7% (inactive)
20,CC(C)(C#N)NC(=O)C(=O)c1c(-c2ccccc2)cc2ccccn12,5% (inactive)
21,CCS(=O)(=O)N1CCN(c2ncnc3sc(C)c(C)c23)CC1,18% (inactive)
22,O=S(=O)(c1ccccc1)N1CCC(O)(CSc2ccccc2)CC1,28.2% (inactive)
23,Cc1ccc(-c2cc(C(F)F)nc(N3CCOCC3)n2)cc1,15.5% (inactive)
24,N#Cc1c(-c2ccc(Cl)cc2)cc(-c2ccccc2)nc1SCC(=O)O,26% (inactive)

row,Compound,inhibition
1,FC(F)(F)c1cc(-c2ccccc2)nc2ncnn12,-1.1% (inactive)
2,Cc1cccc(/C=N\NC(=O)c2ccccc2-n2cccc2)c1,-1.5% (inactive)
3,CC1CCc2c(sc3ncnc(N4CCOCC4)c23)C1 (stereo not given),26% (inactive)
4,Cc1ccc(OCC(=O)c2cc(C)n(C)c2C)c([N+](=O)[O-])n1,32.9% (inactive)
5,Cc1cc(C)nc(N(C#N)Cc2cccc([N+](=O)[O-])c2)n1,15.2% (inactive)
6,C=CCn1c(C)cc(C(=O)COc2ccc(S(=O)(=O)N3CCCC3)cc2[N+](=O)[O-])c1C,-1.6% (inactive)
7,O=C(NC(=S)Nc1nc2c(s1)CCCC2)c1ccccc1,-7.3% (inactive)
8,Cc1ccc(NC(=O)C(CC(C)C)NC(N)=O)cc1Cl (stereo not given),-3.3% (inactive)
9,Cc1ccccc1CSc1nc2ccccc2c(=O)[nH]1,-3.5% (inactive)
10,CC(C)NC(=O)NC(=O)COC(=O)c1c2c(nc3ccccc13)CCC2,51.1% (active)
11,O=C(Nc1nc2ccc(F)cc2s1)c1cccs1,-118% (inactive)
12,O=c1cc(CSc2nnc(COc3ccc(Cl)cc3)o2)c2ccccc2[nH]1,17.3% (inactive)
13,Cc1nc(N2CCN(c3ccccn3)CC2)c2c(C)c(C(=O)Nc3ccc(F)cc3Cl)sc2n1,33.8% (inactive)
14,CCCCN1C=CC(=C2C(=O)c3ccccc3C2=O)C=C1,79.8% (active)
15,O=C(Nc1cc2ccccc2oc1=O)c1ccccc1,18.1% (inactive)
16,Cc1cccc(C)c1NC(=S)NCc1ccncc1,7.5% (inactive)
17,CSc1ccccc1-c1nnc(-c2ccc(Cl)c(Cl)c2)o1,-48.1% (inactive)
18,COc1cc(C(=O)OCC(C)=O)c([N+](=O)[O-])cc1OC,0.4% (inactive)
19,C=CCOc1ccc(/C=C2\C(=N)N3N=C(S(=O)(=O)CC)SC3=NC2=O)cc1OC,28.5% (inactive)
20,CC1(C)CC(=O)C=C(N2CCN(C3=CC(=O)CC(C)(C)C3)CC2)C1,-10.7% (inactive)
21,O=C(Nc1cc(S(=O)(=O)N2CCCC2)ccc1OCC(F)(F)F)c1ccccc1F,6.6% (inactive)
22,COc1ccc(N(CC(=O)N/N=C/c2ccc3c(c2)OCO3)S(=O)(=O)c2ccc(NC(C)=O)cc2)cc1,-7.5% (inactive)
23,Cc1ccc2c(COC(=O)c3c(C)noc3C)cc(=O)oc2c1,0.4% (inactive)
